The source of these data is PubChem BioAssay.

Entries with a potency or affinity are not part of this list. Inconclusive results are not listed. Unmarked numbers belong to inactive results.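 Rule for the calls: active = signal-lowering compounds whose fitted half-maximal concentration is at or below twice the top tested dose in every run; inconclusive = runs disagree, flat 30 to 70% inhibition, or poor curve fit; inactive = the rest.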

This assay in a line: CMV-driven luciferase expression suppression in HEK293 – cell-based, luminescence, dry powder, counter-screen for Pax8 inhibitor project, dose response (AID 743020).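 Note: HEK293 cells stably expressing the CMV luciferase reporter.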 The note with it: HEK293 CMV-luciferase reporter, SteadyGlo luminescence, 24 h; series mostly up to 35 µM; activity change, negative = inhibition: at the top concentration.
On to `Cc1[nH]nc2nc(SCC(=O)NC3CCCCC3)n(-c3ccc(Br)cc3)c(=N)c12`, for which the “activity change, negative = inhibition” value is 2.29%.
Under `O=C(Nc1nc(-c2cccs2)c(-c2cccs2)s1)C1(c2ccccc2)CC1` stands -1.66%; under `CCOC(=O)Nc1ccc2c(c1)N(C(=O)CCCl)c1ccccc1[S@]2=O`, 5.67%; under `O=C(Nc1ccc(Cl)cc1)Nc1ccc(N2CCCC2)c(S(=O)(=O)Nc2ccccc2Cl)c1`, -30.8%.
Under `Cc1ccc(-c2cn3cc(C)ccc3n2)cc1` stands -28.3%; under `CCc1ccc(CNC(=O)C2CCCN(c3nnc(C)c4c(C)n(-c5ccccc5)nc34)C2)cc1` (stereo not given), -38.2%; under `CCO[C@H]1OC(C(=O)N2CCN(Cc3ccccc3)CC2)=C[C@@H](c2ccc(C(F)(F)F)cc2)[C@@H]1CCCO`, -19.1%.
The same measure for `C[C@@H](NC(=O)c1nc[nH]c1C(=O)N[C@@H](Cc1ccccc1)C(=O)OC(C)(C)C)c1ccccc1`: -3.29%; for `CC(=O)N1CCN(c2ccc(NC(=O)c3ccc([N+](=O)[O-])o3)cc2Cl)CC1`: 26.3%.
As for `N=c1n(Cc2ccccc2)c2ccccc2n1CC(O)COc1ccc(Cl)cc1Cl` (stereo not given), the “activity change, negative = inhibition” value was -21%.
Under `COc1ccc(C(=O)N/N=C/c2ccc(OC)c(CN3CCN(c4ccc(F)cc4)CC3)c2)cc1` stands 4.19%; under `CCCCn1cnc2c(c(-c3ccccc3)c(-c3ccccc3)n2Cc2ccco2)c1=N`, -14.6%; under `FC(F)(F)c1nnc2c(Sc3ccccc3)nc3ccc(Cl)cc3n12`, 15.7%.
Under `C=C1C2(C(=O)Nc3ccc(SC(F)F)cc3)CCC(C2)C1(C)C` (stereo not given) stands 8.53%; under `COc1ccc(O)c(/C=N/NC(=O)c2ccc(N3CCCC3=O)cc2)c1`, -40.5%.
